About 79,000 compounds went through this panel and 15% of them were active in at least one assay; those are over-represented in the sample as a whole. Rule as the data show it: active = growth inhibition above about 70%; inactive = the rest.
Key:
[1] = NCI Yeast Anticancer Drug Screen. Data for the rad50EPP+ strain (AID 151);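 also: 0% = growth of vehicle-treated control cultures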; details: S. cerevisiae rad50 mutant strain, active compounds read high
In short: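 Measured: growth inhibition of rad50EPP+ yeast. Reference: vehicle-treated controls. Screen uses strains with defined genetic alterations in DNA damage repair or cell cycle control.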

[2] = NCI Yeast Anticancer Drug Screen. Data for the mgt1 strain (AID 153); details: S. cerevisiae mgt1 mutant growth inhibition, active compounds read high
In short: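 Compounds were applied to mgt1 mutant yeast, and growth was then compared against vehicle-treated control cultures to give percent inhibition.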

[3] = NCI Yeast Anticancer Drug Screen. Data for the rad50 strain (AID 155);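 also: 0% = growth of vehicle-only cultures of the same strain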; details: S. cerevisiae rad50 strain growth inhibition, active compounds read high
In short: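 Compounds were tested on a yeast strain with an engineered DNA damage repair alteration; the reported value is growth inhibition normalised to vehicle treatment.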

[4] = NCI Yeast Anticancer Drug Screen. Data for the mec2-1 strain (AID 157); details: S. cerevisiae mec2-1 strain, active compounds read high
In short: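 Compounds were applied to mec2-1 yeast cells. Their growth was then compared with that of vehicle-treated cultures to give growth inhibition.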

[5] = NCI Yeast Anticancer Drug Screen. Data for the rad14 strain (AID 159);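 also: 0% = growth of vehicle-treated control cultures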; details: S. cerevisiae rad14 strain growth inhibition, active compounds read high
In short: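 Compound-treated yeast with a defined DNA-repair lesion; growth inhibition normalised to vehicle-treated cultures.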

[6] = NCI Yeast Anticancer Drug Screen. Data for the sgs1 mgt1 strain (AID 161);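 also: 0% = growth of cultures given vehicle only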; details: S. cerevisiae sgs1 mgt1 strain, active compounds read high
In short: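 Compounds are added to genetically altered yeast, and growth is compared with cultures given vehicle alone to give percent inhibition.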

[7] = NCI Yeast Anticancer Drug Screen. Data for the CLN2oe strain (AID 163);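 also: 0% = growth of vehicle-only control cultures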; details: S. cerevisiae CLN2oe strain, active compounds read high
In short: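 Cells of an engineered yeast line with disturbed cell-cycle regulation are treated with compound. Inhibition of growth is then calculated relative to the vehicle-treated reference.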

[8] = NCI Yeast Anticancer Drug Screen. Data for the cln2 rad14 strain (AID 165);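 also: 0% = growth equal to vehicle treated cultures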; details: S. cerevisiae cln2 rad14 strain, active compounds read high
In short: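 Strain: cln2 rad14 yeast, altered in cell cycle control and DNA damage repair. Read-out: growth inhibition vs vehicle.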

[9] = NCI Yeast Anticancer Drug Screen. Data for the wt2 strain (AID 169);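 also: 0% = growth of vehicle-treated yeast cultures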; details: S. cerevisiae wt2 strain growth inhibition, active compounds read high
In short: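 Growth of compound-treated yeast is measured and expressed as inhibition relative to vehicle-only controls.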

[10] = NCI Yeast Anticancer Drug Screen. Data for the mlh1 strain (AID 171);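 also: 0% = growth of vehicle-treated control cultures of the same strain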; details: S. cerevisiae mlh1 strain growth inhibition, active compounds read high
In short: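 Test agents were incubated with yeast bearing a defined DNA damage repair or cell cycle control alteration; values are growth inhibition normalised to vehicle-treated cultures.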

[11] = NCI Yeast Anticancer Drug Screen. Data for the sgs1 strain (AID 173);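 also: 0% = growth of vehicle-only control cultures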; details: S. cerevisiae sgs1 mutant, active compounds read high
In short: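 Strain with an altered DNA repair or cell cycle pathway exposed to compound. Growth then measured. Value = inhibition versus vehicle control.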

[12] = NCI Yeast Anticancer Drug Screen. Data for the mlh1 rad18 strain (AID 175); details: S. cerevisiae mlh1 rad18 strain growth inhibition, active compounds read high
In short: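 A repair-deficient yeast strain is exposed to test compound, and growth is scored relative to vehicle-treated controls.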

[13] = at 5.0 µM (retest, dose inferred, filed as 0.5)
[14] = at 50.0 µM (retest, dose inferred, filed as 5.0)

Measured: growth inhibition

CCOC(=O)/C(O)=C(/C=N/C(=S)Nc1c(CC)cccc1CC)C(=O)OCC
inactive: [1]; at 1.2 µM -3% | [1]; at 3.7 µM -1% | [1]; at 11.0 µM -5% | [1]; at 33.0 µM -3% | [1]; at 100.0 µM -7% | [2]; at 1.2 µM -7% | [2]; at 3.7 µM -6% | [2]; at 11.0 µM 0% | [2]; at 33.0 µM 20% | [2]; at 100.0 µM 35% | [3]; at 1.2 µM -6% | [3]; at 3.7 µM -3% | [3]; [13] 7% | [3]; at 11.0 µM 11% | [3]; at 33.0 µM 36% | [3]; [14] 65% | [3]; at 50.0 µM 65.3% | [3]; at 100.0 µM 47% | [4]; at 1.2 µM -10% | [4]; at 3.7 µM -5% | [4]; [13] 3% | [4]; at 11.0 µM 10% | [4]; at 33.0 µM 27% | [4]; [14] 34% | [4]; at 50.0 µM 24.6% | [4]; at 100.0 µM 36% | [5]; at 1.2 µM -7% | [5]; at 3.7 µM -7% | [5]; at 11.0 µM -2% | [5]; at 33.0 µM 20% | [5]; at 100.0 µM 38% | [6]; [13] -4% | [6]; [14] 10% | [6]; at 50.0 µM 51.3% | [7]; at 1.2 µM -16% | [7]; at 3.7 µM -23% | [7]; at 11.0 µM -19% | [7]; at 33.0 µM -1% | [7]; at 100.0 µM 29% | [8]; [13] -1% | [8]; [14] 25% | [8]; at 50.0 µM 35.2% | [9]; at 1.2 µM -7% | [9]; at 3.7 µM -6% | [9]; at 11.0 µM -1% | [9]; at 33.0 µM 23% | [9]; at 100.0 µM 40% | [10]; at 1.2 µM -6% | [10]; at 3.7 µM -4% | [10]; at 11.0 µM 6% | [10]; at 33.0 µM 28% | [10]; at 100.0 µM 45% | [11]; at 1.2 µM -8% | [11]; at 3.7 µM 3% | [11]; at 11.0 µM 17% | [11]; at 33.0 µM 42% | [11]; at 100.0 µM 53% | [12]; [13] -8% | [12]; [14] 36% | [12]; at 50.0 µM 59.9%

— PubChem BioAssay (NCI)
